Hit rate of the full screen: of about 5,500 compounds, about 2,000 (36%) were called active. Another 18% or so got no clear call; they are omitted. Rule as the data show it: active = normalized growth mostly below about 0.91 (no sharp cut-off); inconclusive = no clear call, values can overlap the other calls; inactive = mostly above about 0.92. The list shows a part of the results.
Assay: chemical genetic growth profiling, strain panel (AID 1159580);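 also: tested at 20 µM; growth read once vehicle control cultures reached saturation at 30 °C; 1 = growth at the plate median or of vehicle wells; lower values mean less growth of the strain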
Conditions: growth OD

Measured: normalized growth

COC1=C[C@@H]2[C@@H]3Cc4ccc(OC)c(O)c4[C@]2(CCN3C)CC1=O
inactive: S. cerevisiae deletion strains, locus YJR075W, strain HOC1, hits give low values 0.928 | S. cerevisiae deletion strains, locus YKL009W, strain mrt4, hits give low values 0.978 | S. cerevisiae deletion strains, locus YKL068W, hits give low values 0.977 | S. cerevisiae deletion strains, locus YKL085W, strain MDH1 (second series), hits give low values 0.979 | S. cerevisiae deletion strains, locus YKL085W, strain MDH1, hits give low values 0.979 | S. cerevisiae deletion strains, locus YKL160W, strain elf1, hits give low values 0.996 | S. cerevisiae deletion strains, locus YKL190W, strain CNB1, hits give low values 0.977 | S. cerevisiae deletion strains, locus YKR001C, strain vps1, hits give low values 0.992 | S. cerevisiae deletion strains, locus YKR026C, strain gcn3, hits give low values 1 | S. cerevisiae deletion strains, locus YKR091W, strain srl3, hits give low values 0.984 | S. cerevisiae deletion strains, locus YLL001W, strain dnm1, hits give low values 0.997 | S. cerevisiae deletion strains, locus YLL026W, hits give low values 0.982 | S. cerevisiae deletion strains, locus YLL041C, strain sdh2, hits give low values 1 | S. cerevisiae deletion strains, locus YLR027C, strain aat2, hits give low values 1 | S. cerevisiae deletion strains, locus YLR039C, strain RIC1, hits give low values 0.98 | S. cerevisiae deletion strains, locus YLR058C, strain SHM2, hits give low values 0.976 | S. cerevisiae deletion strains, locus YLR102C, strain apc9, hits give low values 0.971 | S. cerevisiae deletion strains, locus YLR113W, strain HOG1, hits give low values 1.01 | S. cerevisiae deletion strains, locus YLR221C, strain rsa3, hits give low values 0.993 | S. cerevisiae deletion strains, locus YLR258W, strain gsy2, hits give low values 0.987 | S. cerevisiae deletion strains, locus YLR262C, strain YPT6 (second series), hits give low values 0.999 | S. cerevisiae deletion strains, locus YLR262C, strain YPT6, hits give low values 0.926 | S. cerevisiae deletion strains, locus YLR268W, strain sec22, hits give low values 0.967 | S. cerevisiae deletion strains, locus YLR320W, strain mms22, hits give low values 1 | S. cerevisiae deletion strains, locus YLR330W, strain CHS5, hits give low values 0.999 | S. cerevisiae deletion strains, locus YLR342W, strain FKS1 (second series), hits give low values 1.03 | S. cerevisiae deletion strains, locus YLR342W, strain FKS1, hits give low values 1 | S. cerevisiae deletion strains, locus YLR357W, strain rsc2, hits give low values 0.943 | S. cerevisiae deletion strains, locus YLR370C, strain arc18, hits give low values 1 | S. cerevisiae deletion strains, locus YLR371W, strain rom2, hits give low values 0.952 | S. cerevisiae deletion strains, locus YLR384C, strain iki3, hits give low values 0.987 | S. cerevisiae deletion strains, locus YLR418C, strain cdc73, hits give low values 0.969 | S. cerevisiae deletion strains, locus YML016C, strain PPZ1, hits give low values 0.979 | S. cerevisiae deletion strains, locus YML032C, strain rad52, hits give low values 0.985 | S. cerevisiae deletion strains, locus YML120C, strain ndi1, hits give low values 1 | S. cerevisiae deletion strains, locus YML124C, strain tub3, hits give low values 0.986 | S. cerevisiae deletion strains, locus YMR058W, strain fet3, hits give low values 1.01 | S. cerevisiae deletion strains, locus YMR078C, strain ctf18, hits give low values 0.977 | S. cerevisiae deletion strains, locus YMR125W, strain sto1, hits give low values 0.975 | S. cerevisiae deletion strains, locus YMR129W, hits give low values 1 | S. cerevisiae deletion strains, locus YMR205C, strain PFK2, hits give low values 0.985 | S. cerevisiae deletion strains, locus YMR231W, strain pep5, hits give low values 0.995 | S. cerevisiae deletion strains, locus YMR263W, strain SAP30, hits give low values 0.962 | S. cerevisiae deletion strains, locus YMR307W, strain GAS1, hits give low values 1.03 | S. cerevisiae deletion strains, locus YNL067W, strain RPL9B, hits give low values 0.988 | S. cerevisiae deletion strains, locus YNL071W, strain lat1, hits give low values 0.996 | S. cerevisiae deletion strains, locus YNL128W, strain TEP1, hits give low values 0.961 | S. cerevisiae deletion strains, locus YNL153C, strain GIM3, hits give low values 0.96 | S. cerevisiae deletion strains, locus YNL183C, strain NPR1, hits give low values 0.959 | S. cerevisiae deletion strains, locus YNL209W, strain ssb2, hits give low values 1.01 | S. cerevisiae deletion strains, locus YNL233W, strain BNI4, hits give low values 0.979 | S. cerevisiae deletion strains, locus YNL248C, strain rpa49, hits give low values 0.978 | S. cerevisiae deletion strains, locus YNL250W, strain rad50, hits give low values 0.981 | S. cerevisiae deletion strains, locus YNL271C, strain bni1, hits give low values 0.988 | S. cerevisiae deletion strains, locus YNL298W, strain CLA4, hits give low values 0.96 | S. cerevisiae deletion strains, locus YNL307C, strain MCK1, hits give low values 0.989 | S. cerevisiae deletion strains, locus YNL322C, strain KRE1 (second series), hits give low values 0.975 | S. cerevisiae deletion strains, locus YNL322C, strain KRE1, hits give low values 0.98 | S. cerevisiae deletion strains, locus YNR049C, strain mso1, hits give low values 1.01 | S. cerevisiae deletion strains, locus YNR052C, strain pop2, hits give low values 0.982 | S. cerevisiae deletion strains, locus YOL006C, strain TOP1, hits give low values 0.942 | S. cerevisiae deletion strains, locus YOL012C, strain htz1 2.19 | S. cerevisiae deletion strains, locus YOL147C, strain pex11, hits give low values 0.992 | S. cerevisiae deletion strains, locus YOR001W, strain rrp6, hits give low values 1.01 | S. cerevisiae deletion strains, locus YOR061W, strain CKA2, hits give low values 0.962 | S. cerevisiae deletion strains, locus YOR069W, strain VPS5, hits give low values 0.987 | S. cerevisiae deletion strains, locus YOR070C, strain gyp1, hits give low values 0.986 | S. cerevisiae deletion strains, locus YOR080W, strain dia2, hits give low values 0.999 | S. cerevisiae deletion strains, locus YOR083W, strain WHI5, hits give low values 0.974 | S. cerevisiae deletion strains, locus YOR106W, strain vam3, hits give low values 0.997 | S. cerevisiae deletion strains, locus YOR136W, strain idh2, hits give low values 0.988 | S. cerevisiae deletion strains, locus YOR144C, strain elg1, hits give low values 0.986 | S. cerevisiae deletion strains, locus YOR184W, strain ser1, hits give low values 0.99 | S. cerevisiae deletion strains, locus YOR231W, strain MKK1, hits give low values 0.998 | S. cerevisiae deletion strains, locus YOR265W, strain rbl2, hits give low values 1.01 | S. cerevisiae deletion strains, locus YOR270C, strain vph1, hits give low values 0.996 | S. cerevisiae deletion strains, locus YOR290C, strain snf2, hits give low values 0.987 | S. cerevisiae deletion strains, locus YOR316C, strain cot1, hits give low values 0.965 | S. cerevisiae deletion strains, locus YPL051W, strain arl3, hits give low values 0.985 | S. cerevisiae deletion strains, locus YPL055C, strain LGE1, hits give low values 0.9 | S. cerevisiae deletion strains, locus YPL078C, strain atp4, hits give low values 0.983 | S. cerevisiae deletion strains, locus YPL106C, strain sse1, hits give low values 0.961 | S. cerevisiae deletion strains, locus YPL240C, strain hsp82, hits give low values 0.985 | S. cerevisiae deletion strains, locus YPL241C, strain CIN2, hits give low values 0.985 | S. cerevisiae deletion strains, locus YPL256C, strain CLN2, hits give low values 1.02 | S. cerevisiae deletion strains, locus YPR119W, strain clb2, hits give low values 0.984 | S. cerevisiae deletion strains, locus YPR141C, strain kar3, hits give low values 0.945 | S. cerevisiae deletion strains, locus YPR163C, strain tif3, hits give low values 0.983 | S. cerevisiae deletion strains, locus YPR167C, strain met16, hits give low values 0.979 | S. cerevisiae deletion strains, strain wtn01, hits give low values 0.992 | S. cerevisiae strains, strain wild type, hits give low values 0.992

— PubChem BioAssay AID1159580 (chemical genetic matrix, 2015)
